{"source": "the supplement of paper PMC10338343", "note": "± gives the standard deviation."}
{"test_system": "EfPiwi piRISC loaded with piRNA #1 (26 nt)", "assay": "pre-steady-state target cleavage rate (min^-1); auxiliary factor: 500 nM Ephydatia muelleri Gtsf1; guide: piRNA #1 5'p-UGAGGUAGUAGGUUGUAUAGUAUCCA; MIWI and MILI are mouse PIWI proteins and EfPiwi is from a freshwater sponge; tags in brackets are library labels; higher = faster piRNA-guided slicing of the target", "procedure": "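Cleave-'n-Seq: a library of target RNAs (target site in constant flanks) at […] was incubated with 1 nM active freshwater sponge Ephydatia fluviatilis Piwi piRISC (synthetic 5'-monophosphorylated piRNA guide) with or without 500 nM EmGtsf1 at 33 °C for 1 min to 16 h. Uncleaved targets were sequenced and the pooled three trials fitted to a burst-and-steady-state model to give the pre-steady-state cleavage rate (min^-1). Sequence is the target site only. Fits with R² ≤ 0 are excluded.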"}
{"sequence": "GGAGUGGAUACUAAACAACCUUCUACCUCA", "pre-steady-state target cleavage rate": "0.00385 ± 0.0026"}
{"sequence": "GGAGAGGAAACUAUACUACCUACUACCUCA", "pre-steady-state target cleavage rate": "0.00544 ± 0.0027"}
{"sequence": "GGAGAGGAUACUAUACAACCUACUAACUCA", "pre-steady-state target cleavage rate": "0.00561 ± 0.0029"}
{"sequence": "GGAGAGGAUACUAUACAACCACUACCUCA", "pre-steady-state target cleavage rate": "0.00549 ± 0.0026"}
{"sequence": "GGAGACCUAUGUAUACAACCAAGUACCUCA", "pre-steady-state target cleavage rate": "< 0.0001"}
{"sequence": "GGAGAGGAUACUAAACAACCUACUUCCUCA", "pre-steady-state target cleavage rate": "0.00239 ± 0.0016"}
{"sequence": "GGAGACCUUACUAUACAACCUACUACACUCA", "pre-steady-state target cleavage rate": "0.0028 ± 0.0026"}
{"sequence": "GGAGUCGUUACUAUACAACCUACUACCUCA", "pre-steady-state target cleavage rate": "0.0129 ± 0.0069"}
{"sequence": "GGAGACCUAUGUAUACAACCUACUACCUCU [g2:g19:cont:t1U]", "pre-steady-state target cleavage rate": "0.404 ± 0.18"}
{"sequence": "GGAGAGGAUACUAUACAACCUACUUGGAGA [g7:g25:cont:t1A]", "pre-steady-state target cleavage rate": "0.00281 ± 0.0022"}
{"sequence": "GGAGAGGAUACUAUACAAGCUACAACCUCA", "pre-steady-state target cleavage rate": "0.00258 ± 0.0015"}
{"sequence": "GGAGAGGAUAGUAUACAACCUACUACCUCA", "pre-steady-state target cleavage rate": "0.00608 ± 0.0032"}
{"sequence": "GGAGACCUAUCUAUACAACCUAUUACCUCA", "pre-steady-state target cleavage rate": "0.00466 ± 0.0039"}
{"sequence": "GGAGACCUCACUAUACAACCUACUACCUCA", "pre-steady-state target cleavage rate": "0.0184 ± 0.0086"}
{"sequence": "GGAGUGUGAUACUAUACAACCUACUACCUCA", "pre-steady-state target cleavage rate": "0.0158 ± 0.0069"}
{"sequence": "GGAGACCAUACUAUACAAACCUACUACCUCA", "pre-steady-state target cleavage rate": "0.00703 ± 0.0028"}
{"sequence": "GGAGAGCAUACAAUACAACCUACUACCUCA", "pre-steady-state target cleavage rate": "0.00861 ± 0.0046"}
{"sequence": "GGAGACCUUACUAUACCACCUACUACCUCA", "pre-steady-state target cleavage rate": "0.006 ± 0.003"}
{"sequence": "GGAGACCAUACUAUACAACCUAACUACCUCA", "pre-steady-state target cleavage rate": "0.00707 ± 0.0033"}
{"sequence": "GGAGUGGAUACUAUACAACCUACACCUCA", "pre-steady-state target cleavage rate": "0.00338 ± 0.0018"}
{"sequence": "GGAGAGGAUACUAUUCAACCUAGUACCUCA", "pre-steady-state target cleavage rate": "0.00256 ± 0.0017"}
{"sequence": "GGAGACGAUACUAUACAAACCUACUACCUCA", "pre-steady-state target cleavage rate": "0.00846 ± 0.0032"}
{"sequence": "GGAGUGGAAACAAUACAACCUACUACCUCA", "pre-steady-state target cleavage rate": "0.00713 ± 0.0044"}
{"sequence": "GGAGACCUAUGAAAUACAACCUACUACCUCA", "pre-steady-state target cleavage rate": "0.00445 ± 0.0038"}
{"sequence": "GGAGACGAUAUAUACAACCUACUACCUCA", "pre-steady-state target cleavage rate": "0.00621 ± 0.0041"}
{"sequence": "GGAGACCAUACUAUACCAACCUACUACCUCA", "pre-steady-state target cleavage rate": "0.00761 ± 0.0031"}
{"sequence": "GGAGACGAUACUAUACAACCUACUGCCUCA", "pre-steady-state target cleavage rate": "0.00691 ± 0.0024"}
{"sequence": "GGAGACCUAACUAUACAACCUGCUACCUCA", "pre-steady-state target cleavage rate": "0.0127 ± 0.005"}
{"sequence": "GGAGAGGAUACUAUAUCAACCUACUACCUCA", "pre-steady-state target cleavage rate": "0.0145 ± 0.0066"}
{"sequence": "GGAGACCUUACUAUAUAACCUACUACCUCA", "pre-steady-state target cleavage rate": "0.00964 ± 0.005"}
{"sequence": "GGAGACCUAUCUAUACAACCUACUACCUCC [g2:g20:cont:t1C]", "pre-steady-state target cleavage rate": "0.0049 ± 0.0034"}
{"sequence": "GGAGACCUAACUACACAACCUACUACCUCA", "pre-steady-state target cleavage rate": "0.00487 ± 0.0033"}
{"sequence": "GGAGACGAUACUAUACAACCUACUAUCUCA", "pre-steady-state target cleavage rate": "0.00856 ± 0.0034"}
{"sequence": "GGAGACGUUACAAUACAACCUACUACCUCA", "pre-steady-state target cleavage rate": "0.0105 ± 0.0045"}
{"sequence": "GGAGACCAAUGUAUACAACCUACUACCUCA", "pre-steady-state target cleavage rate": "0.0133 ± 0.0056"}
{"sequence": "GGAGAGGAUACUAUACAACCAUCUACCUCA", "pre-steady-state target cleavage rate": "0.0052 ± 0.002"}
{"sequence": "GGAGACCAUAGUAUACAACCUACUAGCUCA", "pre-steady-state target cleavage rate": "0.00326 ± 0.0032"}
{"sequence": "GGAGUGGAUACUAUACAACCUGCUACCUCA", "pre-steady-state target cleavage rate": "0.0792 ± 0.029"}
{"sequence": "GGAGACCAUUCUAUACUACCUACUACCUCA", "pre-steady-state target cleavage rate": "0.00741 ± 0.0044"}
{"sequence": "GGAGACCAUACUAUACAACCUACUACGUCA", "pre-steady-state target cleavage rate": "0.0053 ± 0.0015"}
